Test results published in PubChem BioAssay (NCATS).
Records with an inconclusive call do not appear. Active and inactive are the calls of the source. Calls follow the shape of the dose curve; as a rule, active = well fitted inhibition curve with a large enough effect; inconclusive = small, poorly fitted or top-dose-only effect; inactive = flat fitted curve, though single readings scatter.

Tested on: W2
Test: qHTS profiling for inhibitors of Plasmodium falciparum proliferation (AID 504749); also: nearly all actives have a fitted effect of over 60% in size
Conditions: P. falciparum in erythrocytes, SYBR Green DNA, 72 h; series mostly up to 28.7 µM
How it was run: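 Fluorescence of SYBR Green-bound parasite DNA, read at 485/535 nm, served as the growth measure. Infected erythrocytes were cultured with compound 72 h; artemisinin (0.29 uM) and DMSO wells defined the normalization range.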
Potency is read from the fitted curve at half-maximal effect.

Row | Compound | Potency
1 | Cc1cn([C@H]2C[C@H](O)[C@@H](CO)O2)c(=O)[nH]c1=O | inactive
2 | CC[C@@]1(O)C(=O)OCc2c1cc1n(c2=O)Cc2cc3c([N+](=O)[O-])cccc3nc2-1 | 4.78 µM (active)
3 | O=S(=O)(O)c1ccc2c(N=Nc3ccc(S(=O)(=O)O)c4ccccc34)c(O)c(S(=O)(=O)O)cc2c1 | inactive
4 | Nc1ncnc2c1ncn2[C@@H]1O[C@H](COP(=O)(O)OP(=O)(O)OP(=O)(O)O)[C@@H](O)[C@H]1O | inactive
5 | CC1=C(/C=C/C(C)=C/C=C/C(C)=C/CO)C(C)(C)CCC1 | 7.57 µM (active)
6 | CC1(C)S[C@@H]2[C@H](NC(=O)[C@@H](NC(=O)N3CCNC3=O)c3ccccc3)C(=O)N2[C@H]1C(=O)O | inactive
7 | CCNC(=O)[C@@H]1CCCN1C(=O)[C@H](CCCN=C(N)N)NC(=O)[C@H](CC(C)C)NC(=O)[C@@H](Cc1c[nH]c2ccccc12)NC(=O)[C@H](Cc1ccc(O)cc1)NC(=O)[C@H](CO)NC(=O)[C@H](Cc1c[nH]c2ccccc12)NC(=O)[C@H](Cc1cnc[nH]1)NC(=O)[C@@H]1CCC(=O)N1 | 0.849 µM (active)
8 | C=C1C(=CC=C2CCC[C@@]3(C)[C@@H]2CC[C@H]3[C@H](C)CCCC(C)C)C[C@@H](O)C[C@@H]1O | 9.53 µM (active)
9 | CCN(CC)Cc1cc(Nc2ccnc3cc(Cl)ccc23)ccc1O | 0.051 µM (active)
10 | Clc1cc(Cl)c(OCC#CI)cc1Cl | 10.7 µM (active)
11 | CCCC(=O)O[C@]1(C(=O)CCl)[C@H](C)C[C@@H]2[C@H]3CCC4=CC(=O)C=C[C@]4(C)[C@@]3(F)C(=O)C[C@@]21C | 1.51 µM (active)
